# Screens: PubChem, National Center for Advancing Translational Sciences (NCATS)
# This is a sample that favours compounds with a hit; in the whole collection about 1.2% have one here.
# PI4K2A block: blocks human PI4K2A kinase activity; Q9BTU6; activity change, negative = inhibition, % at 76.9 µM; 420,000 tested, 0.13% active; purified PI4K2A, ADP-Glo luminescence, 1 h; hits give low values; in the data active = activity change below about -50%; inconclusive = mostly about -30% to -49%;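 note: -100% = wells without enzyme as full effect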
#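 Compounds are screened against recombinant PI4K2A using PI as substrate and ATP, the latter dispensed at 300 microM. Reactions run one hour at ambient temperature before ADP-Glo detection; full inhibition defined by wells lacking enzyme.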
# GCN5L2 inh: blocks human GCN5L2 histone acetyltransferase; Q92830; GCN5L2 HAT assay, ThioGlo1 CoA-SH fluorescence; Potency, µM (titrated, usually from 58.9 µM), for the others: top-dose activity change, negative = inhibition, hits mostly inhibitors; 390,000 tested, 0.21% active; note: potency is the fitted concentration of half-maximal effect
# Target sequence (Q92830 whole entry, looked up): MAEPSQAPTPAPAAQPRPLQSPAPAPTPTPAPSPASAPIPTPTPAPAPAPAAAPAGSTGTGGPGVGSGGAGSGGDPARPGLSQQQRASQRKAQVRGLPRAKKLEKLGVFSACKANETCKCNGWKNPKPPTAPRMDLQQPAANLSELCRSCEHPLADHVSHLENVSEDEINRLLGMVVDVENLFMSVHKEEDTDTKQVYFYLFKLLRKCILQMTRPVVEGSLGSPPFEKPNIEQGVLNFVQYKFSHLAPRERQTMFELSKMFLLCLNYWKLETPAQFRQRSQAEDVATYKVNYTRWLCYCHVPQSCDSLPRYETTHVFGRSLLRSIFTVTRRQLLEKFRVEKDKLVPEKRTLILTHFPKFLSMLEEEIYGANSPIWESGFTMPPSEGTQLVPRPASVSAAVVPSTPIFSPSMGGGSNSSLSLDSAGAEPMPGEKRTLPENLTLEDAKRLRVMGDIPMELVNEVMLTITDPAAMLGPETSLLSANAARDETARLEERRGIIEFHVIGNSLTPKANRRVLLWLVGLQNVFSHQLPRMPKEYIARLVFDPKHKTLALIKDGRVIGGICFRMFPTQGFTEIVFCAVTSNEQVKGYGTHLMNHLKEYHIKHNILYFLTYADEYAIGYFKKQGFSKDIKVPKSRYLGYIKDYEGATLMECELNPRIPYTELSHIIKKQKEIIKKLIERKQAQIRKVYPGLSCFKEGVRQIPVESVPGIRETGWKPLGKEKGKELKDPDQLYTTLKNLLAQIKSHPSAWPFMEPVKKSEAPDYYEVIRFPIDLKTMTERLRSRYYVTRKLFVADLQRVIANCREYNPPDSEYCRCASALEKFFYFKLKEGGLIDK
#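 Free CoA generated was detected with ThioGlo1 (50uM) fluorescence at Ex340nm/Em540nm, read immediately and after 20 min at room temperature. Enzyme, 20 nM in HEPES pH 7.5 buffer, saw compounds 15 min before adding 75uM H3(1-25) peptide and 70uM acetyl-CoA.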
# Pin1 inh: human Pin1 inhibition. Pin1 FP peptide displacement, HiFluor488, 10 min. Potency, µM (highest dose often 115 µM), without a hit: at the top dose activity, negative = inhibition, actives largely listed as inhibitors. 390,000 tested, 0.009% active. AID 504891; active = well fitted inhibition curve with a large enough effect in the polarisation, with a control signal flat, not every such curve was filed as active; inconclusive = small, poorly fitted or top-dose-only effect, or effect the other way, or a change in a side signal; inactive = no such curve, though single readings can be large or run the other way; the % refers to the polarisation; note: potency is the fitted concentration of half-maximal effect
# Tb PGK inh: T. brucei PGK inhibition; P07378; PGK/GAPDH coupled, Kinase-Glo luminescence, 60 min; Potency, µM (titrated, usually from 57.5 µM), for the others: at the top dose activity change, negative = inhibition, hits mostly inhibitors; 380,000 tested, 0.043% active; note: potency is the fitted concentration of half-maximal effect; nearly all actives have a fitted effect of over 60% in size
#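 Luminescent ATP detection (Kinase-Glo Plus) follows a 60-minute room-temperature incubation, with wells lacking PGK as controls. Buffer: 100 mM TEA (pH 7.6), 5 mM MgCl2, 0.01% Tween-20. Coupling enzyme GAPDH (100 nM final) supplies unstable 1,3-BPG in-well.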
# PI5P4K alpha inh: PI5P4K alpha (human) kinase inhibition; max response, %; P48426; 330,000 tested, 1.2% active; PI5P4Kalpha enzyme, ADP-Glo luminescence, 60 min; hits give low values; active = max response of -50% or lower; inconclusive = between -30% and -50%; inactive = -30% or higher; note: value at the top dose of about 77 µM
#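 Single end-point luminescence (ADP-Glo) quantified ADP from PI5P4Kalpha turnover; ATP 5 microM final, 1 h at RT, 0.1% CHAPS and 0.28 mM EGTA in HEPES pH 7.4.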
# RGS12 GoLoco inh: inhibitors of human Gai1-RGS12 GoLoco interaction (red fluorophore) | P63096 | Gai1:RGS12 GoLoco peptide FP, rhodamine, 10 min | Potency, µM (highest dose often 61.6 µM), inactives show top-dose activity, negative = inhibition, hits mostly inhibitors | 230,000 tested, 0.44% active; active = well fitted inhibition curve with a large enough effect, not every such curve was filed as active; inactive = no such curve, though single readings can be large or run the other way; note: potency is the fitted concentration of half-maximal effect; nearly all actives have a fitted effect of over 30% in size
# Numbers without * were called inactive; i = inactive; ? = inconclusive; / = no result given; [ ] = another dose, or the depositor's remark. Unless noted, calls come from the whole dose curve; as a rule, active = well fitted curve in the direction sought with a large enough effect; inconclusive = small, poorly fitted or top-dose-only effect, or another doubt; inactive = no such curve, though single readings can be large; an effect the other way counts as inactive or inconclusive. Unless noted, % is set by controls: 0 for no effect and ±100 for the full control effect.
SMILES,PI4K2A block,GCN5L2 inh,Pin1 inh,Tb PGK inh,PI5P4K alpha inh,RGS12 GoLoco inh
Nc1ccccc1Cl,-1,-26%,-8%,-3%,5,50µM*
O=C1NC(=O)N(Cc2ccc(F)cc2)C(=O)/C1=C\C=C\c1ccco1,-11,23%,?,-10%,-75*,201%
COC(=O)c1ccccc1N,/,/,/,/,/,32µM*
COC(=O)C1=Nc2ccccc2/C1=C\c1c(O)n(-c2cc(OC)ccc2OC)c(=O)[nH]c1=O,-3,-10%,38%,7%,-66*,37%
COc1ccc(-n2nnnc2C(c2ccnc3ccccc23)N2CCC(n3c(=O)[nH]c4ccccc43)CC2)cc1 (stereo not drawn),-1,/,/,/,1,/
CCN1C(=O)C(=Cc2ccc(C)s2)C(=O)N(CC)C1=S,-5,-30%,?,0%,-69*,-22%
Cc1cc2c(C(C)C)c(O)c(O)c(C=O)c2c(O)c1-c1c(C)cc2c(C(C)C)c(O)c(O)c(C=O)c2c1O,-19,7.9µM*,/,/,/,-6%
O=C1NC(=S)NC(=O)C1=Cc1cccc2cc3ccccc3cc12,-9,-7%,?,-10%,-70*,-7%[14.2 µM]
Cc1cc(/C=C2\C(=O)NC(=O)N(c3ccc(F)cc3)C2=O)c(C)n1-c1cccc(C(=O)O)c1,-8,-7%,25%,11%,-50*,54%
O=C1NC(=O)N(Cc2ccco2)C(=O)/C1=C/c1cccn1CCOc1ccccc1Cl,?,48%,33%,-19%,-52*,3%
CCCCn1nnnc1C(c1cccc2ccccc12)N1CCC2(CC1)C(=O)NCN2c1ccccc1 (stereo not drawn),3,/,/,/,2,/
O=C1NC(=S)SC1=Cc1ccc(N(CCCl)CCCl)cc1,-9,/,?,6%,-72*,/
CN1C(=O)NC(=O)/C(=C/c2ccc([N+](=O)[O-])o2)C1=O,?,-2%,?,14µM*,-82*,-24%
C[N+]1(C)[C@@H]2CC[C@H]1CC(OC(=O)C(CO)c1ccccc1)C2 (stereo partly drawn),3,-3%,7%,i,-10,1%
CCCCN1C(=O)/C(=C\c2ccco2)C(=O)N(CCc2ccccc2)C1=O,-21,40µM*,-4%,-14%,-82*,134%
O=C(O)CCCc1ccc(N(CCCl)CCCl)cc1,1,-2%,0%,-5%,4,5%
O=C(c1ccccc1)C(Cc1ccccc1)N1CCOCC1 (stereo not drawn),3,/,4%,-5%,-1,/
COP(=O)(OC)c1nc(-c2cccc3ccccc23)oc1NCCc1ccccc1,0,-10%,?,-5%,25,-7%
CCC(=NCCO)c1c(O)n(C2CCCCC2)c(=O)[nH]c1=O,-13,-5%,7%,8%,-4,5%
CCOP(=O)(OCC)c1cc(C)c(O)c(C(C)(C)C)c1,-2,2%,-10%,-3%,0,13%
CC(=O)Nc1cccc([As](=O)(c2cccc(NC(C)=O)c2)c2cccc(NC(C)=O)c2)c1,-10,-2%,3%,-2%,0,5µM*
O=C1NC(=O)N(Cc2ccccc2)C(=O)/C1=C\N1CCCc2ccccc21,-2,?,?,-7%,?,-9%
O=C1C(Cl)=C(Cl)C(=O)C(Cl)=C1Cl,/,?,/,/,/,0.22µM*
Cc1ccc(O)cc1 (tested in a mixture with another compound),/,/,/,/,/,4%[14.2 µM]
NS(=O)(=O)c1ccc(-c2ccc(C=C3C(=O)NC(=O)NC3=O)o2)cc1,?,-12%,8%,-1%,-64*,/
SMILES,PI4K2A block,GCN5L2 inh,Pin1 inh,Tb PGK inh,PI5P4K alpha inh,RGS12 GoLoco inh
CC/C(=N\NC(=O)c1ccccc1)c1c(O)n(Cc2ccccc2)c(=O)[nH]c1=O,-10,-6%,?,-5%,-85*,26%
OCC[n+]1c2ccccc2nc2ccc(N3CCOCC3)cc21,-24,-1%,-9%,-13%,-6,18%
CCCCCCNC(=O)N[C@@H](Cc1ccc(O)cc1)C(=O)NCCC[C@H]1CN2C(=NC[C@H]2C)N1CC1CCC1,-1,-10%,2%,-10%,5,-34%
CC(C)CCOP(N)(=O)Oc1ccccc1 (stereo not drawn),4,9%,2%,1%,-2,/
CCOc1ccc(CN(CCc2ccc3c(c2)OCO3)Cc2ccc(OC)c(Br)c2)cc1,1,-11%,?,i,/,/
CCOC(=O)[C@]12Cc3cc(Cl)ccc3[C@H]1N(Cc1ccccc1)C(=O)c1cc(OC)ccc12,-1,/,/,/,-2,/
CN1C(=O)C(=CN2CCN(C(=O)c3ccco3)CC2)C(=O)N(C)C1=S,3,-8%,12%,7%,-18,44%
O=C(CCl)c1ccc(Cl)cc1Cl,6,/,/,/,/,-1%
CCc1ccc(N2C(=O)NC(=O)/C(=C\C=C\c3ccco3)C2=O)cc1,?,-13%,?,-14%,?,88%
CC(=O)C1C2c3ccccc3O[C@@]1(C)N=c1s/c(=C/c3ccoc3)c(=O)n12 (stereo partly drawn),2,-7%,14%,-3%,-23,22%
CN1C(=O)NC(=O)/C(=C/c2ccc([N+](=O)[O-])s2)C1=O,-24,-1%,?,-23%,-56*,-3%
C/C=C1/C[N@@+]2(C)CC[C@]34C(=C(C=O)[C@H]1C[C@H]32)Nc1ccccc14,/,-12%,/,/,/,6.3µM*
CC/C(=N\NC(=O)c1ccccc1O)c1c(O)n(C2CCCCC2)c(=O)[nH]c1=O,-3,-28%,-1%,i,-74*,/
CC1=C(O)C(=O)C=C2C1=CC=C1C2(C)CCC2(C)C3CC(C)(C(=O)O)CCC3(C)CCC12C (stereo not drawn),-27,/,?,-5%,-72*,/
CC(C)(C)n1nnnc1C(C1CC1)N1CCC2(CC1)C(=O)NCN2c1ccccc1 (stereo not drawn),-5,/,/,/,-2,/
O=C1NC(=O)C(=Cc2ccc(-c3cc(Cl)ccc3[N+](=O)[O-])o2)C(=O)N1,-14,-13%,38%,-5%,-53*,35%
COc1ccc(C=C2C(=O)NC(=S)NC2=O)cc1,-4,/,-15%,7%,-64*,/
c1ccc(-c2ccncc2)cc1,-5,-1%,1%,i,-13,/
O=c1[nH]c(=S)n(C2CCCCC2)c(O)c1/C=N/N1CCOCC1,-9,1%,66%,-2%,1,45%
COP(=S)(OC)Oc1nc(Cl)c(Cl)cc1Cl,/,20µM*,/,/,/,/
O=C(O)Cn1cc(/C=C2\C(=O)NC(=O)N(Cc3ccco3)C2=O)c2ccccc21,?,-11%,32%,?,?,127%
CCCCN1C(=O)/C(=C/C=C/c2ccco2)C(=O)NC1=S,-5,-21%,?,?,-85*,228%
C[C@@H](N)[C@@H](O)c1ccc(O)c(O)c1,/,2%,/,/,/,-3%
C=CCC1C(=O)NC(=S)NC1=O,-4,-25%,-7%,-8%,-63*,-5%
